As usually defined, the inhibition is the drop in the measured response relative to a control, in per cent.

This is an account of results in PubChem BioAssay AID624040 (The Scripps Research Institute Molecular Screening Center, 2012).

Hit rate of the full screen: of about 360,000 compounds, about 2,100 (0.58%) were called active.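 The calls were made as follows: active = inhibition above a per-plate cutoff, the mean of that plate's test compounds plus 3 SD (cut at about 27% in these data); inactive = the rest.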 The list comes from a sample in which actives are over-represented; it also holds similar structures and randomly drawn compounds.

This assay deals with Muscarinic acetylcholine receptor M5 (Homo sapiens) (UniProt P08912). The experiment in a line: CHRM5 blockers of acetylcholine calcium response – CHO cells, Fluo-8 calcium fluorescence, primary screen (AID 624040).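 Also: 0% = acetylcholine EC80 with DMSO and 100% = DMSO without agonist.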 Particulars: CHO-hM5 cells, ACh EC80, at 3 µM, active compounds read high.
Muscarinic acetylcholine receptor M5 (Homo sapiens), sequence (P08912 whole entry, looked up): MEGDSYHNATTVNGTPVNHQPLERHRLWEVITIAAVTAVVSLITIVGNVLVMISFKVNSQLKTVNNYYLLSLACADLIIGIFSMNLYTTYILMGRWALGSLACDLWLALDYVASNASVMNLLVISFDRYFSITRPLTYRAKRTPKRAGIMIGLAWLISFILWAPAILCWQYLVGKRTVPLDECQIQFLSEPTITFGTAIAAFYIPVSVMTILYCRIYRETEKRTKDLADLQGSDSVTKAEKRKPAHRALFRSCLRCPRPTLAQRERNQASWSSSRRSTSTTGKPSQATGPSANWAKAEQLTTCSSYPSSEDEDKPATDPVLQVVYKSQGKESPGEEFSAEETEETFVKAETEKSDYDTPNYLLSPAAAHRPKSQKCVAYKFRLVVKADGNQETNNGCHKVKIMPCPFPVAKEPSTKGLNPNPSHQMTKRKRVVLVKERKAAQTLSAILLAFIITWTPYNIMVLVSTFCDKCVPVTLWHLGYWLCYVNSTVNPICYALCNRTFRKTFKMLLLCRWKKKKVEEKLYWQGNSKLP
For the compound `COc1cccc(-c2ccc(C#N)c(SCC(=O)NCCc3ccc(Cl)cc3)n2)c1`, the inhibition is -0.91% (inactive).
Take `COc1ccc(CN2CC(C(=O)NC3CCCCC3)CC2=O)cc1` (stereo unspecified): the inhibition is -0.55% (inactive).
For `COC(=O)C1=C(C)N(c2ccc(C)cc2)/C(=C/c2ccc(O)cc2)C1=O` the value was 3.87% (inactive).
`CN(CC(=O)Nc1cccc(F)c1)C(=O)C1=COCCO1`: the inhibition was 11.4% (inactive).
With `Cc1ccc(C(c2nnnn2CS(=O)(=O)c2ccc(C)cc2)N2CCC(C(N)=O)CC2)cc1` (stereo unspecified), the inhibition was -9.51% (inactive).
As for `CCOc1ccc(N2C(=O)CC(N(CCc3ccc(OC)c(OC)c3)C(=S)Nc3ccccc3)C2=O)cc1` (stereo unspecified), the figure is 30.8% (active).
On to `CN/C(=C\[N+](=O)[O-])NCCSCc1csc(CN(C)C)n1`, for which the inhibition was 4.23% (inactive).
As for `O=C(COC(=O)c1cccnc1Cl)Nc1ccc(S(=O)(=O)N2CCOCC2)cc1`, the figure is 13.3% (inactive).
As for `CCc1nc2nc(C)c(NS(=O)(=O)c3ccc4c(c3)CCCC4)c(=O)n2[nH]1`, the figure is 17.6% (inactive); as for `CC(C)OCCCNc1ncnc2c1[nH]c1ccc(F)cc12`, 36.1% (active).
For `CC(C)(C)N(CC#CCC(O)(c1ccccc1)C1CCCC1)CCO` (stereo unspecified) the value was 8.39% (inactive).
Take `CCN(CC)CCCC(C)n1c2nc(=O)[nH]c(=O)c-2nc2cc(Cl)ccc21` (stereo unspecified): the inhibition was 41.2% (active).
For `Cc1ccc(C(=O)N/C(=C/c2ccco2)C(=O)NCCc2c[nH]c3ccccc23)cc1C` the value was 0.84% (inactive); for `COc1cccc(N(CC(=O)NCc2ccccc2)C(=O)CCC(=O)Nc2nccs2)c1`, 9.51% (inactive); for `CCOc1ccc(Br)cc1S(=O)(=O)N1CCC(C(=O)O)CC1`, 10.7% (inactive).
As for `CCOC(=O)N1CCC(NC(=O)Cn2cc3c(n2)CCCCC3)CC1`, the figure is 0.05% (inactive).
As for `CCC(=O)c1ccc(OCC(=O)N(CC)CC2COc3ccccc3O2)cc1` (stereo unspecified), the figure is -6.74% (inactive); as for `CC(C)c1ccc(C=NNc2ccc([N+](=O)[O-])cn2)cc1`, 27.5% (active); as for `CC1CCC2(CC1)NC(=O)N(Cc1nnc(-c3cccs3)o1)C2=O` (stereo unspecified), 8.17% (inactive).
As to `O=C(Nc1cccc(Cl)c1)Nc1ccccc1NS(=O)(=O)c1cccs1`, the inhibition is 30.1% (active).
As for `COc1ccc(NC(=O)CN2C(=O)CSc3ccc(S(=O)(=O)N4CCC(C)CC4)cc32)cc1`, the figure is -4.66% (inactive); as for `Cc1cc(C(=O)N2CCN(c3ccccn3)CC2)c(C)o1`, -9.14% (inactive).
Regarding `Cc1ccc(N2CC(C(=O)NCCS(=O)(=O)N3CCN(c4ccccc4)CC3)CC2=O)cc1` (stereo unspecified), the inhibition was 8.26% (inactive).
As for `Fc1cccc2ncnc(OCc3ccccc3)c12`, the figure is 4.79% (inactive); as for `CCOC12CC(C)(C)CC(C)(CC3=C1C(=O)CC(C)(C)C3)C2` (stereo unspecified), -1.41% (inactive).
For `c1ccc2c(c1)OCC(CNc1ncnc3nc[nH]c13)O2` (stereo unspecified) the value was 46.2% (active); for `O=C(O)C(c1ccccc1)C1(O)CCCCC1` (stereo unspecified), -13.2% (inactive).
As for `CCN(CC)CCOC(=O)c1ccc(NC(=O)CNC(=O)c2ccccc2)cc1`, the figure is 10.2% (inactive); as for `O=C(C1CC1)N1N=C2CCCCC2C1(O)C(F)(F)F` (stereo unspecified), 13.2% (inactive); as for `COC(C[C@H](O)CC(=O)COCc1ccccc1)OC`, 2.21% (inactive).
Consider `CCCCN(CCCC)CCNC(=O)CN1C(=O)COc2ccc(S(=O)(=O)N3CCOCC3)cc21`, for which the inhibition is -0.51% (inactive).
Consider `CCC(C)(C)NC(=O)CN(C(=O)C(=O)Nc1ccc2c(c1)OCCO2)C(C)(C)CC`, for which the inhibition is 1.43% (inactive).
As for `Cc1ccc(C(=O)NCC(c2cccs2)N(C)C)cc1S(=O)(=O)N1CCOCC1` (stereo unspecified), the figure is 4.49% (inactive); as for `COc1cccc(CNC(=O)CCC2CCCN(C(=O)c3ccc(F)c(Cl)c3)C2)c1` (stereo unspecified), -0.63% (inactive).
For `COc1ccc(C(=O)NC2CC2)cc1OC1CCN(C/C=C/c2ccccc2)CC1` the value was 3.15% (inactive); for `N#Cc1ccc(OCCN2C(=O)NC3(CCSC3)C2=O)cc1` (stereo unspecified), -5.81% (inactive); for `CN(C)c1ccc(/C=C2\NC(=S)N(Cc3ccccc3)C2=O)cc1`, 52.7% (active).
For `CSCCC(NS(=O)(=O)c1ccc(C)cc1)C(=O)NCCc1c[nH]c2ccccc12` (stereo unspecified) the value was 2.39% (inactive).
For `Cc1nc(CN(C)C(=O)CC2C(=O)NCCN2Cc2ccc(F)cc2)cs1` (stereo unspecified), the inhibition was -22.7% (inactive).
As for `CC(C)(C)C(=O)c1c(N)[nH]c(C(=O)c2ccccc2)c1-c1ccc(F)cc1`, the figure is -1.9% (inactive).
On to `O=C(Oc1ccc(-c2nnco2)cc1)c1ccc(F)c(S(=O)(=O)N2CCOCC2)c1`, for which the inhibition is 27.2% (active).
As for `O=C(OCc1nnc(-c2ccccc2)o1)c1ccc2c(c1)C(=O)N(CCc1ccccc1)C2=O`, the figure is 5.45% (inactive); as for `Cc1csc(NC(=O)CSc2ccc(-c3ccc(F)cc3)nn2)n1`, 6.55% (inactive).
With `COc1ccc(C(=O)Oc2ccc(-c3nnco3)cc2)cc1S(=O)(=O)N1CCOCC1`, the inhibition is 15.9% (inactive).
As for `CN(CC#CCC(c1ccccc1)c1ccccc1)C(C)(C)C`, the figure is 56.4% (active).
As for `O=S(=O)(Nc1ccccc1)c1ccc(NS(=O)(=O)c2cccs2)cc1`, the figure is 3.98% (inactive); as for `COc1cc(OC)cc(-c2c(C#Cc3ccsc3)c3cc(-c4ccc(OC)cc4F)ccc3n2C)c1`, 8.22% (inactive).
Consider `CC(=O)Nc1ccc(S(=O)(=O)NCC(=O)OCc2cc(=O)oc3ccc4ccccc4c23)cc1`, for which the inhibition was 0.62% (inactive).
As for `O=[N+]([O-])c1c(NCCO)cc(Sc2nc3ccccc3s2)c2nonc12`, the figure is 29.2% (active); as for `O=C(CNCCO)NC12CC3CC(CC(C3)C1)C2`, -2.76% (inactive); as for `CCCn1nc(C(=O)N2CCCc3ccccc32)c2ccccc2c1=O`, 12.6% (inactive).
As for `Cc1cc(C)c(S(=O)(=O)N2CCCC2CNC(=O)c2ccc3c(c2)OCO3)c(C)c1` (stereo unspecified), the inhibition is 10.3% (inactive).
Consider `Cc1ccc(S(=O)(=O)n2oc(=O)c(C3CCCCC3)c2N)cc1`, for which the inhibition is 33.2% (active).
As for `CCCOCC(O)CC(CC)C(=O)NNC(=S)Nc1ccccc1` (stereo unspecified), the inhibition was -7.7% (inactive).
Consider `C#Cc1ccc([C@@H]2C=C(C(=O)O)O[C@H](OCCCCO)C2)cc1`, for which the inhibition is 13.8% (inactive).
As for `COC(=O)c1ccccc1NC(=O)CN(Cc1ccccc1)S(C)(=O)=O`, the figure is -12.2% (inactive); as for `COc1ccc(-n2nnc3c(=O)n(CC(=O)OCc4ccccc4)cnc32)cc1`, 4.49% (inactive).
For `COc1ccc(OC)c(C2N(c3ccccn3)C(=O)C3CCCN32)c1` (stereo unspecified), the inhibition is 2.53% (inactive).
For `CCC(C(=O)Nc1ccc(C(C)C)cc1)c1ccccc1` (stereo unspecified), the inhibition is 19.2% (inactive).
For `CCN1C(=O)CS/C1=N\c1nccs1` the value was -0.1% (inactive); for `COc1cccc(-n2c(N)cc(=O)nc2SCC(=O)Nc2cc(C)on2)c1`, -11.3% (inactive).
For `CCOc1cc(C(C(=O)NCC2CCCO2)N(C(=O)Cn2nnc3ccccc32)c2cccc(OC)c2)ccc1O` (stereo unspecified) the value was 31.8% (active); for `Cc1ccc(S(=O)(=O)N2CCOCC2)cc1C(=O)OC1CCCCC1=O` (stereo unspecified), 5.95% (inactive); for `Cc1cccc(-n2c(Cc3cc(=O)[nH]c(=O)[nH]3)nnc2SC(C)C)c1`, -3.22% (inactive).
Consider `CCOc1ccc(-n2c(SCC(=O)NC3CCS(=O)(=O)C3)nnc2-c2cccnc2)cc1` (stereo unspecified), for which the inhibition is 0.02% (inactive).
As for `Cc1nc2ccccc2cc1OCc1ccc(F)cc1`, the figure is 47.8% (active).
For `CCN(CC)S(=O)(=O)c1ccc2nc(CSc3nnnn3-c3ccc(O)cc3)[nH]c2c1` the value was 10.1% (inactive); for `Cc1ccc(Cn2cc(CN3CC(N4CCN(C)CC4)CS3(=O)=O)nn2)cc1` (stereo unspecified), 0.4% (inactive).
As for `CC(C)CN(C(=O)Cn1c(=O)cnc2ccccc21)C1CCS(=O)(=O)C1` (stereo unspecified), the figure is 99.6% (active).
As for `O=C(CNC1CCCCC1)NCC1(c2ccccc2)CCCC1`, the inhibition is 27.1% (active).
For the compound `COc1ccc(CN(C)C(=O)Cc2ccsc2)c(OC)c1OC`, the inhibition was 6.37% (inactive).
For `COc1c(O)ccc2c1CN1CCc3cc4c(cc3C1C2)OCO4` (stereo unspecified) the value was 4.81% (inactive).
As for `O=S(=O)(NCCc1ccc(Cl)cc1)c1cccs1`, the figure is 2.77% (inactive).
`COc1ccccc1CNC(=O)c1ccc(Cl)c(S(=O)(=O)N2CCCC2)c1`: the inhibition was -2.46% (inactive).
Consider `NC1=NC(=O)S/C1=C\c1ccc(O)cc1`, for which the inhibition was -0.48% (inactive).
For the compound `CCC(C(=O)NC1CCCC1)N(C(=O)c1snc(C(N)=O)c1N)c1ccc2c(c1)OCCO2` (stereo unspecified), the inhibition is -5.82% (inactive).
For `C=CCN(c1ccccc1C(=O)NCC(=O)OCC)S(=O)(=O)c1ccc(C)cc1` the value was 3.91% (inactive); for `CSc1nccc(NC(=O)c2ccc(C(C)(C)C)cc2)n1`, 32.5% (active); for `CCCN(Cc1cc2cccc(C)c2[nH]c1=O)S(C)(=O)=O`, -2.81% (inactive).
For `CN(C)C1=NC[C@H](Cc2ccccc2)N1CCc1ccc(F)cc1` the value was 2.48% (inactive).
In the case of `CN(C)C1CN(Cc2cn(Cc3ccccc3)nn2)S(=O)(=O)C1` (stereo unspecified), the inhibition is 0.6% (inactive).
For `c1ccc2cc3[nH]c(CN4CCCCC4)nc3cc2c1` the value was 7.88% (inactive).
For `Nc1nnc(SCC(=O)Nc2ccc3nc(SCC(=O)Nc4ccccc4)sc3c2)s1` the value was 43.5% (active); for `O=C(NCc1ccccc1)C1=C[C@@H](C2CCCCC2)C[C@@H](OCc2ccc(CO)cc2)O1`, 15.6% (inactive).
On to `CC(=O)c1c(C)[nH]c(C(=O)COC(=O)c2cccc(S(=O)(=O)N(C)c3ccccc3)c2)c1C`, for which the inhibition is 74.2% (active).
On to `O=C(NCC(=O)N1CCC2(CC1)NCCc1[nH]cnc12)c1ccc(Br)cc1`, for which the inhibition is -15.5% (inactive).
On to `CCCCC(C(=O)NC(C)(C)C)N(Cc1ccccc1)C(=O)c1snc(C(N)=O)c1N` (stereo unspecified), for which the inhibition is -2.14% (inactive).
As for `CCOc1cc(C(=O)Nc2ccc(S(=O)(=O)Nc3cnc4ccccc4n3)cc2)cc(OCC)c1OCC`, the figure is 0.97% (inactive).
For `CC1=C(C(=O)N2CCOCC2)CC(CC(=O)NCc2ccco2)C(=O)N1Cc1ccc(F)cc1` (stereo unspecified) the value was -4.73% (inactive); for `N#Cc1c(-c2ccccc2)c(-c2ccccc2)n[nH]c1=O`, 31.9% (active).
For `CCN(CC)S(=O)(=O)c1ccc(N(C)Cc2cccc(OC)c2OC)nc1` the value was 22.7% (inactive).
